This passage reports z-score results from PubChem BioAssay AID1508600 (Functional Genomics Laboratory (NCATS/FGL), 2020).

The campaign covered roughly 53,000 sequences. About 3,700 (7%) were called active. This is one part of a sample in which actives are shown more often than they occur.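 How the source made its calls: active means gene knockdowns whose robust z-score for IL-1 alpha signal is at least 2 or at most -2, so actives lie on both sides; inactive means the rest.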

This assay can be described thus: Components of the Cytosolic LPS Sensing Pathway: Gene Identification via Genome-wide siRNA Screen.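 Further: robust z of the log signal after scaling to non-targeting control siRNA wells of the plate.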 The conditions noted are these: RAW264.7 macrophages, IL-1a HTRF, actives lie on both sides, screened at 100 nM (by protocol), cells primed 5 h with Pam3CSK4 first. In short, it runs like this:
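Using IL-1a HTRF as read-out, the screen measured release from RAW264.7 cells after 48h siRNA knockdown (100 nM), 5 h Pam3CSK4 priming and 24 h cytosolic LipidA. Values were expressed relative to negative-control wells as robust z-scores.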
Consider CGAGUAUCCCGUCAAGUUGTT against 6820408C15Rik, for which the z-score was -0.699 (inactive).
For the sequence GCAAUUUCUGUGUGAAGAATT against Ahcyl1, the z-score is -0.705 (inactive).
As for GGAGACUUAUUGAGCAAGUTT against Usp44, the z-score is 4.42 (active).
As for GGACAAUUCCAUGCUUCCCTT against Il24, the z-score is -0.00641 (inactive).
As for GCAGUAACUGUGUCAAAAUTT against Zan, the z-score was 0.879 (inactive).
In the case of GGAAACCAACUUCAGCCUGTT against Gfra1, the z-score is -0.0125 (inactive).
Turning to GGAAAAUCAAGACCUAUGGTT against Obox6, the z-score was -1.37 (inactive).
Turning to GCUGAACGUGAGAUUGUGCTT against Acta1, the z-score was 1.33 (inactive).
On to GGACCCAUCGAAACCUCUATT against Pirb, for which the z-score was -0.0759 (inactive).
As to GGUAAUGAUCCAUUCACCATT against Ly75, the z-score is -1.47 (inactive).
GCCAACAGUAACGGUAUUGTT against Patz1: the z-score is -2.04 (active).
As to CCAACUUCGAUGCUGAGAGTT against Anxa2, the z-score is -1.8 (inactive).
On to CGAUUGCUAAGGUGUUUGATT against Sfmbt1, for which the z-score is -0.45 (inactive).
Consider GGAUCUUAGCAUGUCAACATT against Zfp330, for which the z-score is -1.29 (inactive).
Turning to GGAGAGUGCUGUGAAGCCATT against Vegfb, the z-score is -0.943 (inactive).
With GGGAAAGCACUCCAACACATT against Frem1, the z-score was -2.12 (active).
GCUACCAUUUGAUCAGUUUTT against Entpd1: the z-score was 0.665 (inactive).
Turning to GGUGGACAAGUUCAAAGCCTT against Atg4d, the z-score is -1.56 (inactive).
The same measure for CCAUUUAUUUGGACUUGUATT against Lig4: 0.303 (inactive); for GGCCAAAGCCAGAAUCUCATT against Zfp281: 3.07 (active); for GGAAAGUAACUAAAGGCAATT against Arl8b: 0.274 (inactive).
The same measure for GGAAUCCUCGGCAGAUAAATT against Rpl24: 2.31 (active).
The same measure for CGUGCAAGCAGUGAUUUUGTT against Smpx: -1.33 (inactive); for CCUAUUGAUUGUAUAUCCATT against Emc2: -0.429 (inactive).
GGUGCAGAGAAGUGUAACATT against Slc25a21: the z-score is -1.6 (inactive).
Consider GGCAUAAGAAAAUGGACCCTT against Fhit, for which the z-score is 2.04 (active).
On to GCUACCUUCAGACAAGCACTT against Prss32, for which the z-score was -0.877 (inactive).
The same measure for GGAUAUUCUUCUUAAGCAGTT against Agbl5: -0.168 (inactive); for CCGAAAAUGGUUAGGACAUTT against Kynu: 1.44 (inactive); for GGAGAUACAUUGGUAGGUATT against Idua: -0.469 (inactive).
With GGGCCUGAUUUGUCCUCACTT against Sytl1, the z-score is -1.57 (inactive).
Consider GGAAACAAAUGAGUGCCUGTT against Bloc1s5, for which the z-score is 2.02 (active).
Take GGAAAGAAAAAUGAAGCUUTT against Tmem167b: the z-score is -0.548 (inactive).
Regarding GGCACGUUAUGAAGACCAGTT against Ttc6, the z-score was 1.49 (inactive).
Take GGGCUCGUUAAUCUUUUACTT against Nop10: the z-score was 0.753 (inactive).
Take CCUGUACAGUUGGAAACAUTT against Snrpd1: the z-score was -2.02 (active).
Take GCCUAAGCCCUUAAAGCGUTT against Lrrc41: the z-score is 0.643 (inactive).
Turning to GGCCAUGCUGAAAGUAUUUTT against Olfr561, the z-score is -1.46 (inactive).
In the case of CCAGGAUCAAAGAACUUAUTT against Olfr1424, the z-score is -3.39 (active).
Regarding GGACUUCAAGGAUAGUGAGTT against Osm, the z-score is -1.13 (inactive).
On to GGGCCAGAAGAAGAGUCGATT against Mllt6, for which the z-score is -0.304 (inactive).
As to GGCUUUCCAGAAGACAGAATT against Cyp2s1, the z-score is 0.469 (inactive).
As for CCUCGACAUCUAAUGAAGATT against 4933405O20Rik, the z-score is -1.58 (inactive).
Take GCAGCAUAGAGACUAAAUCTT against Usp17la: the z-score was 0.604 (inactive).
Take CCCAACUGUCAAAUAAUCCTT against Eddm3b: the z-score was 0.0505 (inactive).
Turning to “GCCCUCCUUAUAGCUUAAUTT against Asic3”, the z-score was -2.2 (active).
Take GCCUCUACUUUACCAAGUUTT against Olfr883: the z-score was 0.523 (inactive).
UAUUUCUCCCUUGCUGGUATT against Gm5168: the z-score is 1.18 (inactive).
For GGUCAAGAGGAGGGUACCUTT against Foxred2, the z-score was 0.313 (inactive).
On to GGAGGUCCAGAAGAAUUAUTT against Pam16, for which the z-score is 0.957 (inactive).
As to GGGAGCAUCAAACAACAAUTT against Tbr1, the z-score is 0.742 (inactive).
GGGAAUUCUAUUCAACACUTT against Rps6ka5: the z-score is -0.478 (inactive).
For the sequence ACUUCCUGAUUGAGAGAAATT against Olfr497, the z-score was -0.319 (inactive).
Take CGGAGUAAACAAUACAGUCTT against Gnmt: the z-score was 2.26 (active).
GGACUUGGUUUAUGAAACATT against Kif9: the z-score is -1.33 (inactive).
Regarding GCAACUUGUUAGUGGACUCTT against Olfr620, the z-score is -1.08 (inactive).
For GGACUUUGUGGAGAAUGUCTT against Cyp1a2, the z-score was -0.876 (inactive).
The same measure for GCUAACCAGUCAGUUGAUCTT against Mocs1: -0.086 (inactive).
For GCUGGUUACUCCCAAGACGTT against Dlgap2, the z-score was 2.18 (active).
Regarding GUUUCUCGAAGAGCAUCCUTT against Cyb5a, the z-score was 0.732 (inactive).
For the sequence GCUCAGCUAGCAGAAAUUCTT against Nlrp2, the z-score is -1.76 (inactive).
As to CCAUACAUCAGUACUUACCTT against Olfr553, the z-score is 0.477 (inactive).
For the sequence GGUUGCUAGUGCUAAGGACTT against Pdlim2, the z-score is 0.245 (inactive).
Consider GGUUCACAAUGGAUUAUGATT against Lrrc25, for which the z-score is -1.68 (inactive).
The same measure for GCCAGAGGAUAACCUAUCGTT against Dsg4: -0.254 (inactive).
Turning to GGCCAGGAGAAGAAGAUACTT against Tet2, the z-score was -0.261 (inactive).
Turning to GGUACCAAUUGAAGAUAUATT against Ncoa7, the z-score was 2.2 (active).
For the sequence GGCCUUCCUCUUCUGCUUATT against Csf3r, the z-score is 0.157 (inactive).
For GGAGCUAGAACUCAAUGAATT against Lingo1, the z-score was 0.65 (inactive).
GGGAUUGAUUUCAACAAUGTT against Vmn1r33: the z-score is 0.464 (inactive).
Turning to GGACAUGGUACCACAGGAGTT against Tenm4, the z-score is 0.643 (inactive).
The same measure for GCCCAGUUUGUCACAAAGCTT against Sorl1: -0.276 (inactive).
The same measure for CCUUUGUAGGAACAAUUUATT against Phlda1: 0.409 (inactive); for CGUUUUUCUCUAACUUACATT against Ldlrad3: 2.6 (active).
As for GGGCAAUCUGAGCAAUUGUTT against Wnt7b, the z-score is -0.213 (inactive).
GCAUUCGAAGCUCUUCUAATT against 4930474M22Rik: the z-score is -1.89 (inactive).
With GCAAGAAGUUCCUAUCAUCTT against Polr2b, the z-score was -1.67 (inactive).
Regarding GGGUCAUUGGUAGCAACGATT against Oas1g, the z-score was -2.9 (active).
With “GCUCAAAAAACCGAAAUGATT against Cd274”, the z-score was -1.03 (inactive).
On to GUCCCUGAACCUGUGGUAUTT against Emp3, for which the z-score is 1.26 (inactive).
The same measure for CCAAGGACUCUCAUCUGUUTT against Zfp474: -0.712 (inactive); for GGUUGCGUGUGGUUACUAUTT against Herc4: 0.161 (inactive); for GGAUAUCUCGGGUUGAAUUTT against Aurka: -1.38 (inactive).
On to GCGAAAGCAGGAUACUCCUTT against Mtmr11, for which the z-score was 1.01 (inactive).
The same measure for GGUUAGUCGACAGAAACAATT against Poteg: -1.11 (inactive).
Consider “CGUACUAUAGUAAAUCCAGTT against Clk1”, for which the z-score was 2.4 (active).
The same measure for GUGCAAACGGCAAACAUUCTT against 1700001G17Rik: 1.89 (inactive).
As for GGGCCUCCUUCUCAUCAUUTT against Scarf2, the z-score was 0.9 (inactive).
The same measure for GGGUUCAAGAGAUGAUAUUTT against Usp11: 0.245 (inactive); for GGGUAUGAUGUGAUUGCUCTT against Eif4a2: 0.0435 (inactive).
Turning to GCUUGUGUUUUAGAGCCGCTT against Mat1a, the z-score is 0.653 (inactive).
For the sequence CCUUGGAUGUAUUCAUAUATT against Prkar2a, the z-score is 0.255 (inactive).
The same measure for GCAUGUAGUUCAUCAGUACTT against Tubgcp5: 0.874 (inactive).
For the sequence GGAACUAAUGUGCAGGAGGTT against Suclg2, the z-score was 0.459 (inactive).
The same measure for GGCAGCUAGAGAGAAUCCUTT against Akr1c12: -2.45 (active); for CGUAUAUCGAUGAAGAUGATT against BC016579: -1.12 (inactive); for GUUGUCCAUAUCAUGUUUGTT against Olfr569: 1.28 (inactive).
Take “GGAAAGACCAUUCUGUAUUTT against Vps37d”: the z-score is -1.54 (inactive).
The same measure for CGACCUAACCAACAUGCUUTT against Asap3: 0.0248 (inactive); for GGGAGAAAUGCAAAUAUUUTT against Mbnl2: -0.37 (inactive); for GGUGUGCAUCAAGCGACUGTT against Cacng6: 2.1 (active).
Take CCGAAAUAAGGCUAGCUCATT against Rfx6: the z-score is -0.282 (inactive).
In the case of GGAUUUGCCUACACAUAUGTT against Nqo1, the z-score is 0.362 (inactive).
As to GGAGUAGAUGACAACACUATT against Defb19, the z-score was -0.401 (inactive).
For GCCAUGUGAGACUCUUAUATT against Slc2a9, the z-score was 0.62 (inactive).
As for GGAGGCCAAGCAGAAAGAGTT against Kars, the z-score was 0.184 (inactive).
The same measure for GGAUAACUCUUUCAAAGACTT against Lrit2: 0.768 (inactive); for CCUAAAAGACUUUGGAGACTT against Arg2: -1.09 (inactive).
